Sm TGR block: blocks Schistosoma mansoni thioredoxin glutathione reductase; hit rate 3% among 360,000; purified TGR, DTNB reduction, TNB absorbance 405 nm; Q962Y6; Potency, µM (highest dose often 114 µM), for the others: at the top dose activity change, negative = inhibition, most hits filed as inhibitors; also: % is scaled to controls: 0 for no effect and ±100 for the full control effect; nearly all actives have a fitted effect of over 60% in size
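First, TGR (20 nM dispensed) and NADPH were mixed with compound. Second, a 15 min room-temperature incubation followed. Third, further NADPH and then DTNB were added to start the reaction. Finally, TNB absorbance was monitored kinetically.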
Pf growth 48h: P. falciparum growth inhibition at 48 hours (one generation); hit rate 5.9% among 310,000; AID 504832; P. falciparum luciferase growth in erythrocytes, 48 h; Potency, µM (top dose mostly 28.7 µM), for inactives: at the highest dose activity change, negative = inhibition, most hits filed as inhibitors; also: % is scaled to controls: 0 for no effect and ±100 for the full control effect
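In quantitative HTS format, infected erythrocytes bearing luciferase-reporter parasites were treated for a single generation at 37 C. Luminescence after adding detection reagent served as the growth measure.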
SARS PLP yeast: blocks SARS-CoV papain-like protease in a yeast assay; Potency, µM (titrated, usually from 32.9 µM), inactives show top-dose activity, positive = growth rescue, hits mostly activators; hit rate 0.19% among 330,000; AID 485353; S. cerevisiae expressing SARS-CoV PLpro, growth rescue; calls by dose curve; also: 0% is about no effect; nearly all actives have a fitted effect of over 55% in size
Pf growth 96h: inhibits malaria parasite growth, 96 h. P. falciparum luciferase reporter growth, 96 h. Potency, µM (series often up to 28.7 µM), inactives show at the top dose activity change, negative = inhibition, actives largely listed as inhibitors. hit rate 6.9% among 320,000. AID 504834; also: % is scaled to controls: 0 for no effect and ±100 for the full control effect
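96 h incubation, 37 C, 5% CO2, of luciferase-reporter P. falciparum-infected RBCs (2% hematocrit, 0.05% parasitemia final) with test compounds; endpoint luminescence.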
An asterisk follows results filed as active; u = inconclusive; x = no result given; [ ] = remark or other dose. Sampled rows, rich in hits. Any-hit rate of the full collection: about 12%. Unless noted, calls follow the shape of the dose curve; as a rule, active = well fitted curve in the direction sought with a large enough effect; inconclusive = small, poorly fitted or top-dose-only effect, or another doubt; inactive = no such curve, though single readings can be large; an effect the other way counts as inactive or inconclusive. Potency is read from the fitted curve at half-maximal effect.

SMILES | Sm TGR block | Pf growth 48h | SARS PLP yeast | Pf growth 96h
COc1ccc(OC)c2sc(N(Cc3cccnc3)C(=O)c3ccco3)nc12 | -9% | x | x | x
CCN(CC)C(=O)Cn1cc(SCC(=O)NCc2ccco2)c2ccccc21 | -25% | u | 1% | u
CC1CCc2c(sc3nc(CN4CCOCC4)nc(NS(=O)(=O)c4cccc([N+](=O)[O-])c4)c23)C1 (stereo not drawn) | -11% | x | -36% | 13µM*
CCCCOC(=O)c1ccc(NC(=O)Cc2coc3ccc(C(C)C)cc23)cc1 | 16% | x | x | x
CCOc1ccccc1N/C(=C(/C(Cl)=C(Cl)Cl)[N+](=O)[O-])n1cncn1 | 6.3µM* | x | -7% | u
NC(=O)C1CCN(C(=O)c2ccc3c(c2)N(Cc2cccc(Cl)c2)C(=O)c2ccccc2S3(=O)=O)CC1 | 8% | x | x | x
C/C(=N/NS(=O)(=O)c1cccc([N+](=O)[O-])c1)c1c[nH]c2ccccc12 | 45µM* | 11% | 2% | -26%
Cc1ccc(S(=O)(=O)N2CCN(C(=O)C(Cc3ccccc3)NC(=O)c3ccccc3)CC2)cc1 (stereo not drawn) | -4% | u | -8% | 8.3µM*
COc1ccc(NC2CCCN(C(=O)CSc3ccncc3)C2)cc1 (stereo not drawn) | -12% | -10% | 0% | -9%
CN1C(=O)/C(=C/c2ccc(OCc3cccc(F)c3)cc2)NC1=S | -2% | 10% | -5% | u
O=C(OCc1ccccc1F)c1cc2ccccc2cc1O | -4% | -3% | -1% | -15%
Cn1c(=O)[nH]c(=O)c2c1nc(N1CCN(Cc3ccccc3)CC1)n2CCCc1ccccc1 | -2% | 5.2µM* | 0% | x
COc1ccc(S(=O)(=O)N2CCC(C(=O)NCC3CCCO3)CC2)cc1C (stereo not drawn) | -3% | 13% | 9% | 33%
Cc1cc(NC(=O)c2ccccc2F)n(-c2nc3ccccc3[nH]2)n1 | 5% | -79% | 2% | 23%[5.75 µM]
CCCCc1ccc(C(=O)Nc2ccc3nc(N(CC)CC)cc(C)c3c2)cc1 | -1% | x | x | x
O=C1C2ON(c3ccccc3)C(c3ccncc3)C2C(=O)N1c1ccccc1 (stereo not drawn) | -30% | 11% | 0% | x
CCCn1c(SCc2nc(N)nc(N3CCCCC3)n2)nc2c1c(=O)n(C)c(=O)n2C | 3% | -7% | -10% | -23%
CCc1noc(C)c1C(=O)NNC(=O)COc1ccccc1C | -2% | 23% | -5% | 12%
CCC(=O)NC(=S)Nc1ccc(N2CCN(C(=O)c3ccc(Cl)cc3)CC2)cc1 | x | u | -2% | 12µM*
COc1cc(OC)cc(-c2c(-c3cccs3)c3cc(-c4ccc5[nH]ccc5c4)ccc3n2C)c1 | -21% | 6.6µM* | 2% | 2.3µM*
Cc1ccc(-c2nc3nc4ccccc4nc3n2Cc2ccco2)cc1 | 18µM* | 147% | -2% | -77%
CCOC(=O)C1=C(O)/C(=C\c2ccc(O)c(OCC)c2)N=C1C | 40µM* | 7% | -1% | 9%
O=C(NN=C1CCCC1)c1[nH]c2ccc(Cl)cc2c1-c1ccccc1 | -14% | u | 1% | 13µM*
CCCCN(CC)CCCNC(=O)c1nn(-c2ccc(OC)cc2)c(=O)c2c1c1ccccc1n2C | 8% | x | x | x
FC(F)(F)c1cnc(/C=C/Nc2ccccc2Cl)c(Cl)c1 | 13% | 17% | 1% | 38%
SMILES | Sm TGR block | Pf growth 48h | SARS PLP yeast | Pf growth 96h
O=C(Nc1cc(Cl)ccc1N1CCCC1)C1=NN(c2ccccc2)C(=O)CC1 | -11% | -10% | 0% | 9.3µM*
COc1cc(Nc2cc(C)nc3ncnn23)cc(OC)c1OC | -2% | 9.3µM* | -4% | u
O=C(NCCNC(=O)c1ccccc1F)c1ccccn1 | -5% | 44% | 0% | 22%
CC(=O)Nc1ccc(NC(=O)CSc2ccc3nnc(-c4ccccn4)n3n2)cc1 | -10% | 2% | 0% | 0%
COc1ccccc1-c1cc(C(F)(F)F)nc(S(=O)(=O)CCCC(=O)Nc2ccc(F)c(Cl)c2)n1 | -12% | x | x | x
C/C(=N\N=C(N)N)c1cccc([N+](=O)[O-])c1 | -2% | 7% | -6% | u
CCOC(=O)C1=C(C)OC(N)=C(C#N)C1c1ccc(OC)c(CSc2ccccn2)c1 (stereo not drawn) | 25µM* | -19% | u | -4%
CSCCC(NS(=O)(=O)c1ccc2c(c1)OCCO2)C(=O)N(C)Cc1ccc(F)cc1 (stereo not drawn) | 1% | u | -2% | u
CC(=O)c1ccc(Nc2cc(C)nc3c(C)cc(C)cc23)cc1 | -11% | 12µM* | -1% | u
Cc1ccc(-n2nc3c(=O)n(CCCC(=O)NCc4ccccc4Cl)nc(C)c3c2C)cc1 | -14% | u | -2% | 2.6µM*

Compound activity (PubChem BioAssay)
